# In publication PMC7862700, “An all-to-all approach to the identification of sequence-specific readers for epigenetic DNA modifications on cytosine”:
# Assays:
# Assay in all cases: DAPPL (digital affinity profiling via proximity ligation, sequencing); 10 mM Tris-HCl pH 7.5, 50 mM NaCl, 1 mM DTT, 4% glycerol, room temperature, 30 min; GST-TFs on glutathione beads, 16-mer random dsDNA library, 0.1% formaldehyde crosslink after washing; high values mean tight binding
# Conditions in all cases: protein: recombinant; tags: N-terminal GST; dsDNA, one strand shown
# [1] = molecular target: T1, FLI1 (Homo sapiens, UniProt Q01543 1-452)
# T1 sequence: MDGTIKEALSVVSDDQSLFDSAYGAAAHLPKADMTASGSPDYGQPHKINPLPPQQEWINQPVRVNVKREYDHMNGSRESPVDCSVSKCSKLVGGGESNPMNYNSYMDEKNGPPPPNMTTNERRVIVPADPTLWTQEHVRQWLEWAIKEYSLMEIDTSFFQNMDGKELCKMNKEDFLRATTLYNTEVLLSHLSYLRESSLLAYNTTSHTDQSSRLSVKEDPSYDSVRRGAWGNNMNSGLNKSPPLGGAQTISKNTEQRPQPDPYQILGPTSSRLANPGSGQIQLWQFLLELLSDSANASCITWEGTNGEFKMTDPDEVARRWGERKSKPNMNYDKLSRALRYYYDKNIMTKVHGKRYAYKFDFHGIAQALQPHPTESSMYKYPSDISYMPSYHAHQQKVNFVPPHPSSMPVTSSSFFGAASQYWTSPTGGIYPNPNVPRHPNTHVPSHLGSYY
# In short: (§1)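 Pools were built from human transcription factors expressed in yeast as GST fusions, captured on glutathione beads and DNA-barcoded, along with a tag-only sample. Incubation with 200 nmole of a 16-mer random double-stranded DNA library lasted 30 min at room temperature in Tris/NaCl/DTT/glycerol buffer, and was followed by washing, 0.1% formaldehyde crosslinking, proximity ligation, PCR amplification and Illumina NextSeq500 sequencing. Binding signal is the quotient of each hexamer's read frequency for a factor and its frequency for the tag-only sample.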
# [2] = molecular target: T2, ELK1 (Homo sapiens, UniProt P19419 1-428)
# T2 sequence: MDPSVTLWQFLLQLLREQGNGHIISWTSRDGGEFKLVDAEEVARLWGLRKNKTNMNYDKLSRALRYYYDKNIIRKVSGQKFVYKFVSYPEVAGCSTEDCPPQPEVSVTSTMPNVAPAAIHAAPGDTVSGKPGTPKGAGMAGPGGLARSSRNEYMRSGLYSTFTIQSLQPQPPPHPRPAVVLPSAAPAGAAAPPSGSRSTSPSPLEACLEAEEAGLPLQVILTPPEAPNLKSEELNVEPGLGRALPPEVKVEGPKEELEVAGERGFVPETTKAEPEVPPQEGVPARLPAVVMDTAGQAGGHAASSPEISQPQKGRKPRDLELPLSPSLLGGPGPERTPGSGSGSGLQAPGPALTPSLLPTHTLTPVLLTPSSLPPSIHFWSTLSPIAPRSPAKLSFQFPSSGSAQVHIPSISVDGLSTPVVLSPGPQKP
# In short: as §1
# [3] = molecular target: T3, GABPA (Homo sapiens, UniProt Q06546 1-454)
# T3 sequence: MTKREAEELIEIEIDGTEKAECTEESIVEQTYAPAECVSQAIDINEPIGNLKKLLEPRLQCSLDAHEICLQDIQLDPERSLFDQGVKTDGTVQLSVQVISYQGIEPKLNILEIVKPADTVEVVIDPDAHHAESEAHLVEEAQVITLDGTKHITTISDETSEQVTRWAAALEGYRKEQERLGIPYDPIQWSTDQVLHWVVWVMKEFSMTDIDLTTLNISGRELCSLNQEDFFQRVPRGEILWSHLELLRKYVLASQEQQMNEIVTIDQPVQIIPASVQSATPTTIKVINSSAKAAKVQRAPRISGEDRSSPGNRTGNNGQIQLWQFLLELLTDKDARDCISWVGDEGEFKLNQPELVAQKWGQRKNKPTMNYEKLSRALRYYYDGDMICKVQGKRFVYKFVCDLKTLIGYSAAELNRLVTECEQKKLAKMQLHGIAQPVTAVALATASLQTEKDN
# In short: as §1
# [4] = molecular target: T4, ERG (Homo sapiens, UniProt P11308 1-479)
# T4 sequence: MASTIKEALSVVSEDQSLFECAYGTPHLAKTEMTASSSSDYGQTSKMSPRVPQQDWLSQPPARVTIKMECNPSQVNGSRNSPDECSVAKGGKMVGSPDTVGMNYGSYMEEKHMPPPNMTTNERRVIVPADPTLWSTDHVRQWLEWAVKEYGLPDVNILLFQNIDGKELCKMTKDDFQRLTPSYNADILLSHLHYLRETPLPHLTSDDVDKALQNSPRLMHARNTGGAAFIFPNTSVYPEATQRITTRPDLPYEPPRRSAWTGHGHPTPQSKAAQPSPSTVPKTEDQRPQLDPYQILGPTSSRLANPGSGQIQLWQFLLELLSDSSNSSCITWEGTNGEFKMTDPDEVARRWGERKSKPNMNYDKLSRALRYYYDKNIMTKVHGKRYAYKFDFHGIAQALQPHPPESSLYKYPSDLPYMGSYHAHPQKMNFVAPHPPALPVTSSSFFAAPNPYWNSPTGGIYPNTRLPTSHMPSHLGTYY
# In short: as §1
# [5] = molecular target: ELF1 (Homo sapiens, UniProt P32519 1-619)
# In short: as §1
# [6] = molecular target: T5, EHF (Homo sapiens, UniProt Q9NZC4 1-300)
# T5 sequence: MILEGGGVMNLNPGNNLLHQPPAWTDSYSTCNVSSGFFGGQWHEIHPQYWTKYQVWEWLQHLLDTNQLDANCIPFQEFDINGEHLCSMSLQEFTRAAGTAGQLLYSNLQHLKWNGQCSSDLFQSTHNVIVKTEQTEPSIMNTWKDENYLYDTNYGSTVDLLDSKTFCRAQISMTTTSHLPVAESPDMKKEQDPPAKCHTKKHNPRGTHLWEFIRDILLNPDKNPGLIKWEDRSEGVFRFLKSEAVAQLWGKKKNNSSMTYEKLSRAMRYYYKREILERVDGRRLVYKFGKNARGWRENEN
# In short: as §1
# [7] = molecular target: SPI1 (Homo sapiens, UniProt P17947 1-270)
# In short: as §1
# [8] = molecular target: SPIB (Homo sapiens, UniProt Q01892 1-262)
# In short: as §1
# [9] = molecular target: T6, ELK3 (Homo sapiens, UniProt P41970 1-407)
# T6 sequence: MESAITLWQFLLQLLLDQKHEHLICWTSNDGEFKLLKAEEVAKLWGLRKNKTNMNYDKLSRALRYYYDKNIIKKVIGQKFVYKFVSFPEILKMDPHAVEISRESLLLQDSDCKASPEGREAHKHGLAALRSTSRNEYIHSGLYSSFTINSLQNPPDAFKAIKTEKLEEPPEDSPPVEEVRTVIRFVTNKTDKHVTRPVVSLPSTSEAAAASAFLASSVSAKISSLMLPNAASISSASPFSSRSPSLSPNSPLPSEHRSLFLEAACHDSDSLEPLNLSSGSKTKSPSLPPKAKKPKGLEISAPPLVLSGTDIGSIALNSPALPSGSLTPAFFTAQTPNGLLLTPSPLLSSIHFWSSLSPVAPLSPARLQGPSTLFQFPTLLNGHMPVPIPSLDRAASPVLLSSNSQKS
# In short: as §1
# [10] = molecular target: T7, FEV (Homo sapiens, UniProt Q99581 1-238)
# T7 sequence: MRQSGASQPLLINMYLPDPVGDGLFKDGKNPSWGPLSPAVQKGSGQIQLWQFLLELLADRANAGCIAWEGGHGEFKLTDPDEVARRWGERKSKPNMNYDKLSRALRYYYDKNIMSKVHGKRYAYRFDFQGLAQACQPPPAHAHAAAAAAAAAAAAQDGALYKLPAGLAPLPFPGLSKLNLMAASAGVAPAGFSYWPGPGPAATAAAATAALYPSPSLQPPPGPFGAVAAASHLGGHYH
# In short: as §1
# [11] = molecular target: ETV5 (Homo sapiens, UniProt P41161 1-510)
# In short: as §1
# [12] = molecular target: T8, SPIC (Homo sapiens, UniProt Q8N5J4 1-248)
# T8 sequence: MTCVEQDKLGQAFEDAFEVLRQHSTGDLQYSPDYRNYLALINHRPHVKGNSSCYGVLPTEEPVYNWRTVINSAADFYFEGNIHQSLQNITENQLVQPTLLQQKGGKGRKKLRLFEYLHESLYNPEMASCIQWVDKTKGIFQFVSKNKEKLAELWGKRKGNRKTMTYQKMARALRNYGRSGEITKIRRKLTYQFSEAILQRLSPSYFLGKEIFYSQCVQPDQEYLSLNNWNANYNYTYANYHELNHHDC
# In short: as §1
# [13] = molecular target: ELF4 (Homo sapiens, UniProt Q99607 1-663)
# In short: as §1
# [14] = molecular target: T9, ELK4 (Homo sapiens, UniProt P28324-2 1-405)
# T9 sequence: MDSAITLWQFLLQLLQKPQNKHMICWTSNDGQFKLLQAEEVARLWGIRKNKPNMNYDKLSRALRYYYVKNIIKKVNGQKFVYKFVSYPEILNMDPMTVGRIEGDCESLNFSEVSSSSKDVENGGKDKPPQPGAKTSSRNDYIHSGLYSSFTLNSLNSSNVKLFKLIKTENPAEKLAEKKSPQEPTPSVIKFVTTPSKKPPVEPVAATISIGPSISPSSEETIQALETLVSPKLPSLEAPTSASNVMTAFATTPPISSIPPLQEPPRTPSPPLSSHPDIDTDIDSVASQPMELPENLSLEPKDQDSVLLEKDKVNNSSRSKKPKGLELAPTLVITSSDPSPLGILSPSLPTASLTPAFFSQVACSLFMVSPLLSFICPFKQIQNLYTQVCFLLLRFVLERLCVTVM
# In short: as §1
# [15] = molecular target: T10, ETV2 (Homo sapiens, UniProt O00321 1-342)
# T10 sequence: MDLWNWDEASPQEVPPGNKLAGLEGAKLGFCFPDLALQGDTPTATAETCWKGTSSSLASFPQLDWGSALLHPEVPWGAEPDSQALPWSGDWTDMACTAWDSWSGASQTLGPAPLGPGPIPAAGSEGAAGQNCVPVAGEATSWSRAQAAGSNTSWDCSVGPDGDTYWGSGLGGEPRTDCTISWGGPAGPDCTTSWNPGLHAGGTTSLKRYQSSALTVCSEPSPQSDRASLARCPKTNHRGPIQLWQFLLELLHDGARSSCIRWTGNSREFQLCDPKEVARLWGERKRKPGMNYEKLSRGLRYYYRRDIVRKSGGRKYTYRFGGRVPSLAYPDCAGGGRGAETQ
# In short: as §1
# [16] = molecular target: T11, ELF3 (Homo sapiens, UniProt P78545 1-371)
# T11 sequence: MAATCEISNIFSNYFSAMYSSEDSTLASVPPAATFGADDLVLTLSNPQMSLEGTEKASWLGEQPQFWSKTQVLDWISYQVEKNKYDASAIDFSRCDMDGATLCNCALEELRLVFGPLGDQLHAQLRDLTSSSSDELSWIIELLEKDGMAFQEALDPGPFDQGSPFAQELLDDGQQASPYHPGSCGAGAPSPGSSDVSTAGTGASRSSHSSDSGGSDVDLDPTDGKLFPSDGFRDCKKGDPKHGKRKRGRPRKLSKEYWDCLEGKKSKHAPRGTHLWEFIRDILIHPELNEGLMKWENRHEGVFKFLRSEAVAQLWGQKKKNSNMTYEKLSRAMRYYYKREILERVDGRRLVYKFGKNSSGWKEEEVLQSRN
# In short: as §1
# [17] = molecular target: ETV1 (Homo sapiens, UniProt P50549 1-477)
# In short: as §1
# Sequence of SPIB (Q01892 whole entry): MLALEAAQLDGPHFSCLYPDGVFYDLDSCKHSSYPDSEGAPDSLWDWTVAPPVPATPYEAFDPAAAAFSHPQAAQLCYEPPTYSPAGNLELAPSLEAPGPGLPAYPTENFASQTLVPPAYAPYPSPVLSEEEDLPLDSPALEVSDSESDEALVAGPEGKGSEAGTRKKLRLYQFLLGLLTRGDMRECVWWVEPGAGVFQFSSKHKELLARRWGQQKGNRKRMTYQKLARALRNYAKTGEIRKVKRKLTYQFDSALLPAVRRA
# Sequence of ELF4 (Q99607 whole entry): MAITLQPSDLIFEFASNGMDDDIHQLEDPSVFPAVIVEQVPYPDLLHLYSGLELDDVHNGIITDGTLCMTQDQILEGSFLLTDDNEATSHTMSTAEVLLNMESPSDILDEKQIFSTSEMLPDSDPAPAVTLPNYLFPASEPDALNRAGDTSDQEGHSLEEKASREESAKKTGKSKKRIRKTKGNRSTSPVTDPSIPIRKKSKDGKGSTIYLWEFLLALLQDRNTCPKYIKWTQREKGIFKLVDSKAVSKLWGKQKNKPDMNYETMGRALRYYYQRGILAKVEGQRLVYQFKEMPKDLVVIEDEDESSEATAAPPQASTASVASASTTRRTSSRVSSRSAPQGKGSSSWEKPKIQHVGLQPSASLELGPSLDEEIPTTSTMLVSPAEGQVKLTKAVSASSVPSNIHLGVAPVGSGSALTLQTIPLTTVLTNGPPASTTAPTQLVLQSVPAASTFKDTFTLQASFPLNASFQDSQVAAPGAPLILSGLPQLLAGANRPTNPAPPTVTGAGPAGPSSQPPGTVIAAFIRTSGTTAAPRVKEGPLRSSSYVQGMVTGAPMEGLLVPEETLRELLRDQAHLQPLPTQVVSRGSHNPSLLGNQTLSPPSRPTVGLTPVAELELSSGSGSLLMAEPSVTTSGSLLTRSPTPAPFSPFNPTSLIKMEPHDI
# Sequence of ELF1 (P32519 whole entry): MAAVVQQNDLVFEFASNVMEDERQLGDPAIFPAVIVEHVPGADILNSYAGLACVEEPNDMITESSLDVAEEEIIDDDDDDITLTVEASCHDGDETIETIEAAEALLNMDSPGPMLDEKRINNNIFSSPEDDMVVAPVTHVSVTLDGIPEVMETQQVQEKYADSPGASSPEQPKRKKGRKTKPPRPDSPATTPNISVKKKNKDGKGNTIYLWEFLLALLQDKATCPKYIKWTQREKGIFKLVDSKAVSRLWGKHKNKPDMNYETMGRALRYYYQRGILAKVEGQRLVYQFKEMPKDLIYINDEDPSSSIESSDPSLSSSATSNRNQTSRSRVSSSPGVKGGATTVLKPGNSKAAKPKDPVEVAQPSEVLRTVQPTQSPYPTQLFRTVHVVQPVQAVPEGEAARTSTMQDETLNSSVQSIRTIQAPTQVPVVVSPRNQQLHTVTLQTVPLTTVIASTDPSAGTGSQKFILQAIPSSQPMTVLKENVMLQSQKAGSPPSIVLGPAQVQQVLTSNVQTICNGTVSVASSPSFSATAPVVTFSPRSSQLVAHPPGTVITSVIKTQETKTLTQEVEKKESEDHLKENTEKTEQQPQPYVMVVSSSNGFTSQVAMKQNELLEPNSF
# Sequence of ETV5 (P41161 whole entry): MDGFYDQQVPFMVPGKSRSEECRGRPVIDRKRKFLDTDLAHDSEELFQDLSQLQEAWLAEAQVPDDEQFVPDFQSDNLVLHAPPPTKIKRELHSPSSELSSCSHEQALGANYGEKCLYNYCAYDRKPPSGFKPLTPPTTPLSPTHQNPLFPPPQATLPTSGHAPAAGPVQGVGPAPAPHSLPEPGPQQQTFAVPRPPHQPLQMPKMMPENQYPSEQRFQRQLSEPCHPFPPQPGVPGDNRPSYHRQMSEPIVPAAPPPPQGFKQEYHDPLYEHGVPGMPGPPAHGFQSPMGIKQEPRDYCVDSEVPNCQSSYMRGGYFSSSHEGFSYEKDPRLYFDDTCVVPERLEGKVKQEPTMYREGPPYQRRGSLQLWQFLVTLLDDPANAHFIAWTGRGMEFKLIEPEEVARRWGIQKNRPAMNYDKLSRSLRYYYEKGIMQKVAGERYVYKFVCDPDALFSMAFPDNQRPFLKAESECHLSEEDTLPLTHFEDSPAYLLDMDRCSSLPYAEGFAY
# Sequence of ETV1 (P50549 whole entry): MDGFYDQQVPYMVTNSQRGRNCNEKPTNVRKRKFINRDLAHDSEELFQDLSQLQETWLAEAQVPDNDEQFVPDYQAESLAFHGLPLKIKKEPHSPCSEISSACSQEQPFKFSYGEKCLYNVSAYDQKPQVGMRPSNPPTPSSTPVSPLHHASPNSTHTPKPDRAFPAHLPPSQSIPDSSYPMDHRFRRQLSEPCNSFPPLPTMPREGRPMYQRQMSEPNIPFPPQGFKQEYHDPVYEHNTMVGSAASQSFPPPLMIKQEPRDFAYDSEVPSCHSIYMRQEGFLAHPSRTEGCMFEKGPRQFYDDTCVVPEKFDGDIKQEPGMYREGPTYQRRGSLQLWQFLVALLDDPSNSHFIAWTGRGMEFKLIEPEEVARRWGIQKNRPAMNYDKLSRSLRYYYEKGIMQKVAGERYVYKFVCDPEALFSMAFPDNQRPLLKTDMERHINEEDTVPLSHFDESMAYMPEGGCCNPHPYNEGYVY
Sequence,binding signal [1],binding signal [2],binding signal [3],binding signal [4],binding signal [5],binding signal [6],binding signal [7],binding signal [8],binding signal [9],binding signal [10],binding signal [11],binding signal [12],binding signal [13],binding signal [14],binding signal [15],binding signal [16],binding signal [17]
GTTTCA,"1.34 fold enrichment (6-mer frequency, TF over GST control)","1.27 fold enrichment (6-mer frequency, TF over GST control)","1.35 fold enrichment (6-mer frequency, TF over GST control)","1.3 fold enrichment (6-mer frequency, TF over GST control)","1.4 fold enrichment (6-mer frequency, TF over GST control)","1.3 fold enrichment (6-mer frequency, TF over GST control)","1.32 fold enrichment (6-mer frequency, TF over GST control)","1.24 fold enrichment (6-mer frequency, TF over GST control)","1.44 fold enrichment (6-mer frequency, TF over GST control)","1.31 fold enrichment (6-mer frequency, TF over GST control)","1.26 fold enrichment (6-mer frequency, TF over GST control)","1.06 fold enrichment (6-mer frequency, TF over GST control)","1.33 fold enrichment (6-mer frequency, TF over GST control)","1.28 fold enrichment (6-mer frequency, TF over GST control)","1.15 fold enrichment (6-mer frequency, TF over GST control)","1.28 fold enrichment (6-mer frequency, TF over GST control)","1.43 fold enrichment (6-mer frequency, TF over GST control)"
GTACAA,"1.05 fold enrichment (6-mer frequency, TF over GST control)","1.08 fold enrichment (6-mer frequency, TF over GST control)","1.01 fold enrichment (6-mer frequency, TF over GST control)","1.11 fold enrichment (6-mer frequency, TF over GST control)","1.11 fold enrichment (6-mer frequency, TF over GST control)","1.26 fold enrichment (6-mer frequency, TF over GST control)","1.06 fold enrichment (6-mer frequency, TF over GST control)","1.04 fold enrichment (6-mer frequency, TF over GST control)","1.02 fold enrichment (6-mer frequency, TF over GST control)","1.11 fold enrichment (6-mer frequency, TF over GST control)","1.08 fold enrichment (6-mer frequency, TF over GST control)","1.12 fold enrichment (6-mer frequency, TF over GST control)","1.09 fold enrichment (6-mer frequency, TF over GST control)","1.18 fold enrichment (6-mer frequency, TF over GST control)","1.19 fold enrichment (6-mer frequency, TF over GST control)","1.08 fold enrichment (6-mer frequency, TF over GST control)","1.09 fold enrichment (6-mer frequency, TF over GST control)"
CCGGTT,"1.88 fold enrichment (6-mer frequency, TF over GST control)","2.1 fold enrichment (6-mer frequency, TF over GST control)","1.89 fold enrichment (6-mer frequency, TF over GST control)","2.2 fold enrichment (6-mer frequency, TF over GST control)","1.96 fold enrichment (6-mer frequency, TF over GST control)","1.97 fold enrichment (6-mer frequency, TF over GST control)","2.11 fold enrichment (6-mer frequency, TF over GST control)","1.97 fold enrichment (6-mer frequency, TF over GST control)","2.26 fold enrichment (6-mer frequency, TF over GST control)","2.7 fold enrichment (6-mer frequency, TF over GST control)","2.15 fold enrichment (6-mer frequency, TF over GST control)","1.68 fold enrichment (6-mer frequency, TF over GST control)","1.83 fold enrichment (6-mer frequency, TF over GST control)","1.87 fold enrichment (6-mer frequency, TF over GST control)","2.08 fold enrichment (6-mer frequency, TF over GST control)","2.09 fold enrichment (6-mer frequency, TF over GST control)","2.04 fold enrichment (6-mer frequency, TF over GST control)"
